# Results from PubChem BioAssay AID2570 (National Center for Advancing Translational Sciences (NCATS), 2010).
# Results filed as inconclusive are left out. Values without a mark were called inactive. Calls follow the shape of the dose curve; as a rule, active = well fitted curve in the direction sought with a large enough effect; inconclusive = small, poorly fitted or top-dose-only effect, or another doubt; inactive = no such curve, though single readings can be large or run the other way.
# Molecular target: Vasopressin V1b receptor (Homo sapiens) (UniProt P47901)
# Experiment: Counterscreen Concentration-Response Assay for Antagonists of the Neuropeptide S Receptor: Vasopressin Receptor Calcium Signal Transduction
# Conditions: CHO-AVPR1B, vasopressin-stimulated calcium fluorescence, FDSS
# Text: NIH Chemical Genomics Center [NCGC] NIH Molecular Libraries Probe Production centers Network [MLPCN] MLPCN Grant: X01-DA026210-01 Assay Submitter (PI): Heilig, Markus Alexander NCGC Assay Overview: Neuropeptide S receptor (NPSR), previously known as GPR154, is a recently de-orphanized G protein coupled receptor. Its endogenous ligand is the 20 amino acids peptide Neuropeptide S (NPS). […] NPS and its receptor are found in various tissues. Specifically they are highly expressed in brain areas that have been implicated in modulation of arousal, stress and anxiety. […] This change in intracellular calcium can be detected using a calcium indicator dye on a calcium imaging plate reader system (FDSS). […]
# NCGC Assay Protocol Summary: A Chinese hamster ovary (CHO) cell line stably expressing human vasopressin receptor (AVPR1B) was maintained in F-12 Kaighn's media (Invitrogen, Carlsbad, CA, 21127) supplemented with 10 % FBS, 100 units/ml penicillin, 100 ug/ml streptomycin and 250 ug/ml geneticin at 37C, 5% CO2 in a humidified atmosphere. […] The assay was performed on a FDSS-7000 kinetic plate reader in 1536-well format. The maximums of kinetic fluorescence responses were converted into text files using the instrument's software data export utility. […] AC50 values were determined from concentration-response data modeled with the standard Hill equation. […]
# Vasopressin V1b receptor (Homo sapiens), sequence (P47901 whole entry, looked up): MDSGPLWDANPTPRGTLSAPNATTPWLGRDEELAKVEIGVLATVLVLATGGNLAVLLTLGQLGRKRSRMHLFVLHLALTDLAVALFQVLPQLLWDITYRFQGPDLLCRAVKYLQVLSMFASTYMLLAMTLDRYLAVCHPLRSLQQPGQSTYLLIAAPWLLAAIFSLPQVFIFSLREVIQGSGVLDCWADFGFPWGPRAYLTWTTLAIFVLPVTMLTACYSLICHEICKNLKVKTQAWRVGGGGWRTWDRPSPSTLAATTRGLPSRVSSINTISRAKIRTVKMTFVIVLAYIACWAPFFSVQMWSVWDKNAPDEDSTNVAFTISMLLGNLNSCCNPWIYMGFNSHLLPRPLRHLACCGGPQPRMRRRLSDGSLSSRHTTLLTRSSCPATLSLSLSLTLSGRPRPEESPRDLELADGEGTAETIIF
structure (smiles),measurement,value
Cc1c(P(=S)(c2ccccc2)c2ccccc2)[n+]2ccccc2n1C,max response,7.72%
